Most compounds without a hit are left out; they make up all but 21% or so of the library.
Sm TGR block: S. mansoni TGR enzyme inhibition; AID 485364; purified TGR, DTNB reduction, TNB absorbance 405 nm; actives 3% (n = 360,000); Potency, µM (highest dose often 114 µM), for inactives: at the highest dose activity change, negative = inhibition, most hits filed as inhibitors; Q962Y6; also: potency is read from the fitted curve at half-maximal effect; % is scaled to controls: 0 for no effect and ±100 for the full control effect; nearly all actives have a fitted effect of over 60% in size
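First, TGR (20 nM dispensed) and NADPH were mixed with compound. Second, a 15 min room-temperature incubation followed. Third, further NADPH and then DTNB were added to start the reaction. Finally, TNB absorbance was monitored kinetically.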
NS1 inh: influenza NS1 inhibition. Potency, µM (highest dose often 46.1 µM), without a hit: top-dose activity, positive = more growth. AID 2326. actives 0.4% (n = 270,000); calls by dose curve; also: potency is read from the fitted curve at half-maximal effect; actives are rising curves; nearly all actives have a fitted effect of over 50% in size
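Recovery from NS1-induced slow growth read by OD600 in budding yeast switched to galactose assay medium (pH 6.0, -URA) at 1:100 dilution. Compound 23 nl per well; the matching strain lacking NS1 serves as control.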
CHX counter: counter-screen for Shiga toxin inhibitors: cycloheximide protein synthesis inhibition. cell reporter, cycloheximide protein synthesis inhibition counterscreen. max response, %. actives 12% (n = 300,000). AID 2314; in the data active = max response mostly above about 13%, no sharp cut-off; inactive = mostly below about 14%; also: read at 38.3 µM for the half of the compounds with a filed dose; 0% is about no effect
Pf growth 48h: P. falciparum growth inhibition at 48 hours (one generation); P. falciparum luciferase growth in erythrocytes, 48 h; Potency, µM (titrated, usually from 28.7 µM), inactives show at the highest dose activity change, negative = inhibition, most hits filed as inhibitors; actives 5.9% (n = 310,000); AID 504832; also: potency is read from the fitted curve at half-maximal effect; % is scaled to controls: 0 for no effect and ±100 for the full control effect
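First compound was added to culture medium, then infected red cells at 0.1% parasitemia and 2% hematocrit (final). After incubation at 37 C under 5% CO2, luciferase detection reagent was dispensed and light output recorded.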
Shiga inhibitor: Shiga toxin inhibition | Vero cells, Shiga toxin protein synthesis inhibition reporter | inhibition, % at 38.7 µM | actives 9.2% (n = 290,000) | AID 2315; in the data active = inhibition mostly above about 28%, no sharp cut-off; inactive = mostly below about 43%; also: 0% is about no effect
Pf growth 96h: inhibits malaria parasite growth, 96 h. P. falciparum luciferase reporter growth, 96 h. Potency, µM (series often up to 28.7 µM), for inactives: at the highest dose activity change, negative = inhibition, actives largely listed as inhibitors. actives 6.9% (n = 320,000). AID 504834; also: potency is read from the fitted curve at half-maximal effect; % is scaled to controls: 0 for no effect and ±100 for the full control effect
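Plates of compound plus infected erythrocytes (2% hematocrit, 0.05% parasitemia final) incubate 96 hours, 37 C, 5% CO2. Detection reagent added; reduced luminescence from the parasites' luciferase reporter flags inhibition.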
* hit, by the source's call; i = inactive; ? = inconclusive; nt = no result shown; ! = a repeat was not active; [ ] = another dose, or the depositor's remark. Unless noted, calls follow the shape of the dose curve; as a rule, active = well fitted curve in the direction sought with a large enough effect; inconclusive = small, poorly fitted or top-dose-only effect, or another doubt; inactive = no such curve, though single readings can be large; an effect the other way counts as inactive or inconclusive.

SMILES	Sm TGR block	NS1 inh	CHX counter	Pf growth 48h	Shiga inhibitor	Pf growth 96h
CCOc1ccc2oc(=O)cc(CN3CCN(C(=O)c4ccc(Cl)cc4)CC3)c2c1	-7%	nt	nt	nt	nt	nt
COc1cccc(C(=O)C2CCCN(Cc3cccc(-n4nc(C)cc4C)c3)C2)c1 (stereo unspecified)	-2%	-3%	-2	?	-9	?
Cc1cccc(NC(=O)c2sc3cccc(Cl)c3c2Cl)c1	11%	nt	nt	nt	nt	nt
Cc1cc(-c2cccc([N+](=O)[O-])c2)nc2ccccc12	-15%	-12%	12	50%	-1	i
O=S(=O)(c1ccc(OCC(O)CNC23CC4CC(CC(C4)C2)C3)c(Cl)c1)N1CCOCC1 (stereo unspecified)	13%	11%	1	10µM*	-2	?
N#CCc1ccc(NC(=O)Nc2cccc3ccccc23)cc1	-11%	2%	16*	25%	22	28%
O=C(NC1CC2CCCC(C1)N2CC(=O)N1CCCc2ccccc21)C1CCCCC1 (stereo unspecified)	-7%	-3%	1	-9%	-3	15µM*
COc1ccccc1N1CCN(C(=O)CCC(=O)N2CCN(c3ccccc3OC)CC2)CC1	-10%	1%	-3	-8%	-16	?
CCc1ccc(NC(=O)CSc2cn(CC(=O)N3CCOCC3)c3ccccc23)cc1	-1%	nt	nt	nt	nt	nt
C=CCN1N=C(/C=C/c2ccccc2)CCC1=O	10%	nt	20*	11%	51	-4%
CCOc1ccccc1NC(=O)C(=O)N/N=C/c1cc(Br)ccc1O	0%	nt	-6	2.3µM*	8	-26%
CCN1C(=NCCN2CCOCC2)N[C@@H](c2ccccc2)C(C(=O)OC)=C1C	16%	-11%	-2	3%	-3	1.1µM*!
CC(=O)c1ccc(NC(=O)N2CCc3ccccc3C2)cc1	15%	nt	29*	43%	109*	36%
COc1ccc(OC)c(C2c3c(oc4ccc(C)cc4c3=O)C(=O)N2CCCN(C)C)c1 (stereo unspecified)	-31%	nt	nt	nt	nt	nt
CCOc1ccc(C2C(=O)N(C3CCCCCC3)CC(=O)N2Cc2ccc(F)cc2)cc1OC (stereo unspecified)	6%	nt	nt	nt	nt	nt
COc1ccc(-n2nc(C(=O)NCC(=O)Nc3ccccn3)c3ccccc3c2=O)cc1Cl	-20%	-1%	0	6%	-4	9.3µM*
O=C(COc1ccccc1F)N/N=C1\CCCc2ccccc21	6%	5%	35*	183%	79*	98%
Cc1cc(NC(=O)CCl)nn1C	28µM*	6%	6	?	24	10µM*
c1cc2c3c(cccc3c1)C(N1CCCCC1)=N2	0%	-85%	-3	?	-11	12µM*
O=C(COC(=O)CNC(=O)c1ccc(Cl)cc1)Nc1ccc(Cl)cc1C(F)(F)F	-2%	5%	1	24%	-9	18%
CCCCCC1CCC(c2n[nH]c(=S)n2C)CC1 (stereo unspecified)	5%	-8%	-6	?	-12	5.9µM*
Cc1cccc(C)c1NC(=O)CC1SC2=NCCN2C1=O (stereo unspecified)	25µM*	11%	-1	-22%	-11	nt
CC1CCc2nc(NC(=O)CN3CCOCC3)sc2C1 (stereo unspecified)	-10%	4%	38*	49%	68*	-10%
CCc1nc(SCc2cc(=O)c3cc(F)ccc3[nH]2)n[nH]1	4%	nt	nt	nt	nt	nt
Clc1ccc(-c2csc(N3CCN(c4ccccc4)CC3)n2)cc1	8%	3%	-4	-11%	7	-2%
COc1ccccc1NC(=O)Cc1c(C(=O)O)[nH]c2ccc(Cl)cc12	18%	nt	nt	nt	nt	nt
COC(=O)c1ccc(COc2ccc(C)c(C)c2)o1	3%	-9%	27*	-16%[0.00184 µM]	98*	-20%
CCOc1ccc(Cn2nnc(-c3ccc(S(C)(=O)=O)cc3)n2)cc1OCC	-7%	nt	nt	?	nt	0.93µM*
